# mHTT CaM bind: mutant huntingtin-calmodulin interaction inhibitors – biochemical, AlphaScreen, primary screen; P42858; AlphaScreen His-mHTT/GST-CaM binding, luminescence; inhibition, % at 15 µM; 3.6% of 190,000 active;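 note: 0% = both proteins with DMSO and 100% = one protein alone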
# Pf apPOL block: Pf-apPOL inhibitors, biochemical, fluorescence; Plasmodium falciparum apicoplast DNA polymerase (apPOL); Recombinant Pf-apPOL, molecular beacon fluorescence, 1.5 h; inhibition, % at 10 µM; 0.25% of 210,000 active
# Numbers without * were called inactive; x = not tested or not shown; ! = repeats disagree. This is a sample that favours compounds with a hit; in the whole collection about 3.5% have one here. Cut-off read from the data, not from the text of the source: active = inhibition above about 50%; inactive = the rest.
SMILES,mHTT CaM bind,Pf apPOL block
Nc1c(S(=O)(=O)O)cc(Nc2ccccc2)c2c1C(=O)c1ccccc1C2=O,98*,-10
COc1ccccc1C(=O)N1CCN(C2=NN=C(c3ccccc3)CS2)CC1,79*,1
Cc1cccc2c1NC(=O)C2(c1ccc(O)cc1)c1ccc(O)cc1,21,0
O=C(C1=CN(c2ccccc2)c2cc(F)ccc2S1(=O)=O)N1CCOCC1,-3,-1
O=C(Nc1ccc(Cn2cncn2)cc1)c1ccccn1,-4,-5
CCc1ccc(NC(=O)N2CCCC2c2cc(C(C)C)no2)cc1 (centres undefined),-8,-3
COc1cccc(CNC(=O)C2CCN(C(=O)c3cc4ccsc4[nH]3)CC2)c1,11,1
CC1CCCC(C)N1C(=C(Cl)Cl)C(=C1SCCS1)[N+](=O)[O-] (centres undefined),72*,-2
Cc1ccc(C(=O)N/C(=C/c2ccc3c(c2)OCO3)C(=O)Nc2ccc([N+](=O)[O-])cc2)cc1C,20,-2
O=C1C(=CC=CC2=C(O)c3ccccc3S2(=O)=O)S(=O)(=O)c2ccccc21,57*,x
Cc1cccc(OCc2nc(-c3cccc(-c4ccn[nH]4)c3)no2)c1,39,0
O=C1Nc2ccccc2/C1=C\c1c(Cl)cccc1Cl,49,2
CCC(=O)N1CCc2c(c(COCc3ccc(Cl)cc3)nn2C)C1,52*,-14
Cc1cc(C(=O)N2CCCC2c2ccc(Cl)cc2)on1 (centres undefined),-3,-2
CCCn1c(C(=O)N(C)Cc2ccccc2)cc2sc(C)cc21,91*,-12
CS(=O)(=O)N1CCC(C(=O)N(Cc2ccsc2)Cc2ccco2)CC1,-12,-6
O=C(c1ccc2[nH]ccc2c1)N1CCc2nc3cc(-c4ccccc4Cl)[nH]n3c(=O)c2C1,96*,23
COc1cccc(C(CNC(=O)c2ccc3nsnc3c2)N2CCOCC2)c1 (centres undefined),4,-1
Cc1cc2c(cc1C)N[C@]1(C[C@H]3CCC(=O)N4CC[C@@H](C1)[C@@H]34)C(=Nc1ccccc1C)N2,48,-5
COc1cccc(C2C=C(c3ccc(F)cc3)Nc3nnnn32)c1OC(F)F (centres undefined),4,-17
COCCCNC(=O)N1CCCC1c1nc(-c2cccc(Cl)c2)no1 (centres undefined),20,-3
Cc1ccc(Nc2c([N+](=O)[O-])cc([N+](=O)[O-])c3cccnc23)cc1,51*,-2
O=c1oc2ccc(Cl)cc2cc1-c1nnc(-c2cccc(Cl)c2)o1,1,-1
CCOc1ccc(C(=O)N2CC(=O)Nc3ccc(F)cc3C2c2ccccc2)cc1OCC (centres undefined),25,-4
COc1ccc(C2CC(C(F)(F)F)n3ncc(C(=O)N(C)CCC#N)c3N2)cc1OC (centres undefined),8,-1
SMILES,mHTT CaM bind,Pf apPOL block
Cc1ccc(-n2cc3c(c2-c2ccccc2)c(=O)n(C)c(=O)n3C)c(C)c1,16,83*
CC1=C(C(=O)Nc2cccc(C(F)(F)F)c2)C(c2ccccc2)C2=C(CC(C)(C)CC2=O)N1 (centres undefined),92*,1
CN(C)c1ccc(CNC(=O)c2cn3c(n2)CSCC3)cc1,10,-3
COc1cccc(C2=NC(C)(C)NC(c3ccccc3O)C2)c1 (centres undefined),65*,-3
CSc1nnc2c(n1)OC(c1ccc(C(=O)O)cc1)Nc1ccc(Br)cc1-2 (centres undefined),4,-12
O=C(CN1C(=O)/C(=C/c2cccc(Cl)c2)Sc2ccccc21)NCCN1CCCCCC1,54*,-1
Cc1[nH]c2ccc(Cl)cc2c(=O)c1CN1CCCC1,0,0
CCC(C)NC(=O)N1CCCC(CNC(=O)C(C)C)C1 (centres undefined),-2,-2
Cc1noc(-c2nn(C)c3c2CN(S(=O)(=O)c2cccs2)CC3)n1,-1,0
O=C(Nc1c2c(nn1-c1ccc(F)cc1)CSC2)c1cccs1,51*,-10
Cc1cc(C(=O)N2CCCCCC2)nc2cc(-c3cccs3)nn12,2,-10
COc1ccc(C(NC(=O)c2cccc(OC)c2)c2cc(Cl)c3cccnc3c2O)cc1 (centres undefined),28,-1
Cc1ccc(-c2cn3cc(C(=O)NC(C)c4cccnc4)ccc3n2)cc1 (centres undefined),51*,0
Cc1ccc(NC(=O)N2CCc3c(c(COCc4ccccc4F)nn3C)C2)cc1C,36,-4
COc1cc(C2Nc3cccc4cccc(c34)N2)cc(OC)c1OC,28,9
CCc1ccc(NC(=O)N2CC3CCCN3c3ccccc32)cc1 (centres undefined),91*,0
COc1cccc(C2=CC(c3cc(OC)c(OC)c(OC)c3)n3ncnc3N2)c1 (centres undefined),28,14

# Screening results: PubChem BioAssay, University of Kansas High Throughput Screening Laboratory
